Results filed as inconclusive are left out. Values without a mark were called inactive. Calls of active or inactive are those of the source. The call rests on the fitted dose curve; in most records, active means well fitted inhibition curve with a large enough effect in the repeat runs; inconclusive means weak or mixed curves; inactive means no such curve, though single readings can be large or run the other way.
Target: Cytochrome P450 3A4 (Homo sapiens) (UniProt P08684)
Test: Cytochrome P450 family 3 subfamily A member 4 (CYP3A4) small molecule antagonists: luciferase qHTS assay (AID 1645841); further: nearly all actives have a fitted effect of over 45% in size
Conditions: P450-Glo CYP3A4 enzyme assay, luciferin luminescence; series mostly up to 57.4 µM; activity change, negative = inhibition: at the top concentration
Description: National Center for Advancing Translational Sciences [NCATS]
Cytochrome P450 (CYP) enzymes are membrane-bound hemeproteins that play a key role in metabolism of drugs and xenobiotics. Assaying the effect of chemicals on CYP isozymes is useful to minimize the adverse drug reactions and toxicities in drug development process. Chemical compounds were tested for their effect on CYP enzyme activities by using P450-Glo (TM) screening systems (Promega Corporation, Madison, WI). These systems provide a luminescent method containing proluciferin substrates and are converted to luciferin products by CYP isozymes. The luciferin products formed are detected with a luciferin detection reagent, and the amount of light produced is proportional to CYP activity. P450-Glo (TM) CYP3A4 screening system (Catalog. No. V9910) was used to detect the compounds that interfere in CYP3A4 activity. The positive control compound used for CYP3A4 assay is ketoconazole (Sigma-Aldrich, St. Louis, MO).
Two ul of enzyme-substrate mix was dispensed into medium binding white/solid 1536-well plates (Greiner Bio-One North America Inc., Monroe, NC) using a Flying Reagent Dispenser (FRD, Aurora Discovery, San Diego, CA). Test compounds dissolved in DMSO and positive control (ketoconazole) were transferred to the assay plates at 23 nl using a Pintool station (Wako, San Diego, CA). The assay plates were incubated at room temperature for 10 min. Then 2 ul of NADPH regeneration solution was added to each well of the assay plates using an FRD and incubated at room temperature for 1 h. The reaction was stopped by adding 4 ul of detection reagent using an FRD and after 20 min incubation at room temperature, the luminescence signal was measured using a ViewLux plate reader (Perkin Elmer, Shelton, CT). Data were expressed as relative luminescence units.
Potency means the concentration at half of the fitted maximal effect.

Chain of Cytochrome P450 3A4 (Homo sapiens) (P08684 whole entry, looked up): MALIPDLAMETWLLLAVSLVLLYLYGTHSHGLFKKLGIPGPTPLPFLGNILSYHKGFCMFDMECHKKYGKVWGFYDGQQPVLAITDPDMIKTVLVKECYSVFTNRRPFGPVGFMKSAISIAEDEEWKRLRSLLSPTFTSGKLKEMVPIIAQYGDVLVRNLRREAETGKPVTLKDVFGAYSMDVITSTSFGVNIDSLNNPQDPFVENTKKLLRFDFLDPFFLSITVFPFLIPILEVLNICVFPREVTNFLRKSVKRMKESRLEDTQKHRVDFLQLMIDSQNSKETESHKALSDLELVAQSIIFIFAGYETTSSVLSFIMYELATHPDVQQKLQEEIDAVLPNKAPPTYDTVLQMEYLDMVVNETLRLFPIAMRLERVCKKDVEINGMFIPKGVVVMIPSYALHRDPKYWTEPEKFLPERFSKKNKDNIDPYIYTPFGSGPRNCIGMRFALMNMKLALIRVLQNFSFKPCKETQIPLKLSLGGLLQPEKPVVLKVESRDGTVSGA

In the case of Oc1ccc(C2(c3ccccc3F)CCC(F)(F)CC2)cc1, the Potency is reported as 12 µM (active).
Cc1ccc(-n2nc3c(N4CCCC(C(=O)NCc5ccccc5C)C4)nnc(C)c3c2C)cc1 (stereo unspecified) was tested, and the Potency was 1.69 µM (active).
For CCc1ccc(CNC(=O)C2CCCN(c3nnc(C)c4c(C)n(-c5ccccc5)nc34)C2)cc1 (stereo unspecified), the Potency was 1.9 µM (active).

Going from CC(C)OCc1cc(CN2CCN(c3ccccc3)CC2)c(O)c2ncccc12 to Cc1nc2c(-c3ccccc3)c(C)[nH]n2c(=O)c1Cc1ccc(Br)cc1, the “activity change, negative = inhibition” value rises from -14% to -6.3%.

Going from Cc1ccc(Nc2nc3nonc3nc2Nc2cccc(C(F)(F)F)c2)cc1Cl to C[S+](=O)([O-])Nc1ccc(-c2ccc3nc(-c4cccc(OC(F)(F)F)c4)[nH]c3c2)cc1, the “activity change, negative = inhibition” value falls from 28% to -26.2%.

First: CN[C@H](CC(C)C)C(=O)N[C@H]1C(=O)N[C@@H](CC(N)=O)C(=O)N[C@H]2C(=O)N[C@H]3C(=O)N[C@H](C(=O)N[C@H](C(=O)O)c4cc(O)cc(O)c4-c4cc3ccc4O)[C@H](O)c3ccc(c(Cl)c3)Oc3cc2cc(c3O[C@@H]2OC(CO)[C@@H](O)[C@H](O)[C@@H]2O[C@H]2C[C@](C)(N)[C@H](O)[C@H](C)O2)Oc2ccc(cc2Cl)[C@H]1O (stereo partly specified)
Second: O=C(O)CN(CC(=O)O)Cc1cc2c(-c3ccccc3C(=O)O)c3cc(CN(CC(=O)O)CC(=O)O)c(=O)cc-3oc2cc1O
The “activity change, negative = inhibition” value of the first is lower: -6.63% for the first, 34.7% for the second.

Compared with OC[C@H]1O[C@@H]2O[C@H]3[C@H](O)[C@@H](O)[C@@H](O[C@H]4[C@H](O)[C@@H](O)[C@@H](O[C@H]5[C@H](O)[C@@H](O)[C@@H](O[C@H]6[C@H](O)[C@@H](O)[C@@H](O[C@H]7[C@H](O)[C@@H](O)[C@@H](O[C@H]1[C@H](O)[C@@H]2O)O[C@@H]7CO)O[C@@H]6CO)O[C@@H]5CO)O[C@@H]4CO)O[C@@H]3CO, C[S+](=O)([O-])Nc1ccc(-c2ccc3nc(-c4ccc(OC(F)(F)F)cc4)[nH]c3c2)cc1 is lower in “activity change, negative = inhibition” value: 29.1% for the first, 16.7% for the second.
